CD11b adhes enh: enhancers of human CD11b/CD18 binding to fibrinogen; P05107+P11215; K562 CD11b/CD18 adhesion to fibrinogen, ATPlite luminescence; activation, % at 10 µM; hit rate 0.07% among 93,000;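 active = 10 µM primary screen giving 50% or more activity, confirmed by 40% or more on retest at that dose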
CYP2C19 act: activators of human cytochrome P450 2C19. 96,000 tested, under 10 active. activation factor at 5 µM. recombinant CYP2C19, luciferin-H EGE luminescence; hits give high values; 0 = fully inhibited enzyme, 1 = untreated enzyme. P33261. AID 1025;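 active = activation factor of at least 2 at 5 µM in the primary screen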;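 note: 0 = wells with 2.5 mM tranylcypromine and 1 = vehicle-only wells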
CYP2C19 inh: inhibitors of human CYP2C19. inhibition, % at 5 µM. CYP2C19 Supersomes, luciferin-H EGE luminescence, 30 min. hit rate 21% among 96,000;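 active = CYP2C19 inhibition above a set limit at 5 µM in the primary screen, cut at about 50% in these data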;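 note: plate controls were negative control wells for no effect and 2.5 mM tranylcypromine positive control for full effect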
CYP2C9 inh: human CYP2C9 inhibition | P11712 | CYP2C9 Supersomes, luciferin-H conversion, luminescence | inhibition, % at 5 µM | hit rate 20% among 96,000 | AID 777;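 active = blocking of liver enzyme CYP2C9 beyond about 50% at 5 µM, limit read from the data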
Target sequence (P11712 whole entry, looked up): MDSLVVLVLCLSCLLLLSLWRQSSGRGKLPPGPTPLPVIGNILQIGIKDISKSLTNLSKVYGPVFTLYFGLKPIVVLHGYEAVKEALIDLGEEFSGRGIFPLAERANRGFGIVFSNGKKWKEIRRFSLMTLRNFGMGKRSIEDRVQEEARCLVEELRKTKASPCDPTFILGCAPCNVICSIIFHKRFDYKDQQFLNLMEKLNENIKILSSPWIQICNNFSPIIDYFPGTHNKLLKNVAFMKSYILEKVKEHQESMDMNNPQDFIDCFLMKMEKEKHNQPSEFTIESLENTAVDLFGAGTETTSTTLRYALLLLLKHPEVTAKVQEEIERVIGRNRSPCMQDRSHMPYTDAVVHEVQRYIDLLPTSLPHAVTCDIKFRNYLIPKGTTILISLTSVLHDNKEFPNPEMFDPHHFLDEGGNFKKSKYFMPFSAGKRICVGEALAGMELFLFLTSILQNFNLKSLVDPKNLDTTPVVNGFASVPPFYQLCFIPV
Mac1 fbg inh: inhibitors of human CD11b/CD18 binding to fibrinogen; P05107+P11215; inhibition, % at 10 µM; K562 CD11b/CD18 adhesion to fibrinogen, ATPlite luminescence; Mn2+ added to activate the integrin; hit rate 0.54% among 93,000;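 active = primary inhibition of 50% or more at 10 µM, then 40% or more on retest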
CYP2C9 activ: increases human cytochrome P450 2C9 activity | recombinant CYP2C9, luciferin-H conversion, luminescence; hits give high values; factor 1 = untreated enzyme, 0 = blocked | hit rate 1.4% among 96,000 | activation factor at 5 µM | AID 1024 | P11712;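 active = activation factor of 2 or more for CYP2C9 at a 5 µM dose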;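 note: 0 = sulfaphenazole-blocked wells and 1 = vehicle-only wells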
The depositor's hits bear a star; / = not tested or not shown. Only some compounds are listed: those with a hit (about 28% of all), similar ones and a draw of the others.

SMILES	CD11b adhes enh	CYP2C19 act	CYP2C19 inh	CYP2C9 inh	Mac1 fbg inh	CYP2C9 activ
c1cnc2ccc(C(c3nnnn3C3CCCC3)N3CCN(c4nc5ccccc5s4)CC3)cc2c1 (stereo not drawn)	-2.0	0.3	69.8*	88.5*	8.4	0.1
CSc1nsc(SCc2ccc(F)cc2)n1	-3.9	0.2	79.4*	8.6	1.7	0.9
CCOC(=O)c1ccc(NC(=O)COC(=O)Cc2csc(-c3ccccc3)n2)cc1	-3.9	/	/	/	25.3	/
COc1cc(C=O)ccc1OCCSc1ccc(C)cc1	-2.4	0.2	85.0*	67.7*	-38.1	0.3
Fc1ccc(C(c2nnnn2Cc2ccccc2)N2CCSCC2)cc1 (stereo not drawn)	1.5	0.9	7.8	3.7	0.7	1
COc1ccc(OC)c(NC(=O)CN2C(=O)C3(OCCCO3)c3ccccc32)c1	-4.7	0.9	13.9	68.9*	-13.3	0.3
O=C(CCC(=O)c1cccs1)NCc1ccc(F)cc1	-0.4	0.3	72.5*	-71.0	-1.3	1.7
COc1ccccc1CN(Cc1cc2cc(C)ccc2[nH]c1=O)Cc1nnnn1CC1CCCO1 (stereo not drawn)	-3.2	0.8	24.3	56.5*	11.5	0.4
COc1ccc(NC(=S)NCc2ccco2)cc1	-4.6	0.7	32.1	7.3	-11.3	0.9
O=S(=O)(c1ccc(Cl)cc1)N1CCSC1c1ccco1 (stereo not drawn)	-2.4	0	98.0*	50.9*	-3.7	0.5
COc1ccc(-n2c(C)cc(C(=O)COc3ccc(-n4cnnn4)cc3)c2C)cc1	57.0	1.1	-9.3	6.3	-7.5	0.9
Cc1c(NC(=O)c2ccc3c(c2)OCO3)c(=O)n(-c2ccccc2)n1C	1.9	1	-4.3	-7.2	4.5	1.1
COc1ccc(C/C(=N\O)c2ccc(OC)cc2)cc1	-2.6	0.4	57.4*	57.8*	27.2	0.4
CCCCOC(=O)C1CCCC(C(=O)OCCCC)N1 (stereo not drawn)	-2.0	0.8	17.9	23.1	-0.1	0.8
O=C(c1cccnc1)N1C2C=CC(C2)C1(C(F)(F)F)C(F)(F)F (stereo not drawn)	0.1	1.2	-21.3	-34.1	-1.5	1.3
CCCCn1c(CN2CCN(c3ccccc3)CC2)nc2c1c(=O)n(C)c(=O)n2C	-2.5	0.9	6.9	8.5	65.1*	0.9
CC(=O)/C=C(/C)NC(Cc1c[nH]c2ccccc12)C(=O)O (stereo not drawn)	-3.2	1.1	-8.5	-11.8	17.4	1.1
CCCc1nnc(NC(=O)Cn2c(=O)oc3ccccc32)s1	2.7	0.6	39.2	54.1*	-9.3	0.5
COc1ccc2nc(NC(=O)C3CCCN(S(=O)(=O)c4cccc5nsnc45)C3)sc2c1 (stereo not drawn)	-1.6	0.2	78.0*	85.6*	-36.8	0.1
N#CCCCSc1nnnn1-c1cccc(Cl)c1	2.8	0.2	80.3*	-12.8	-5.7	1.1
CCOC(=O)CN(C(=O)CSc1nnc(C)n1-c1ccccc1)c1ccccc1	0.7	0.9	9.4	23.6	-3.8	0.8
Cc1ccc(-c2nnc(N3CCCCC3)c3ccccc23)cc1S(=O)(=O)N1CCN(C)CC1	/	0.9	14.6	57.5*	/	0.4
Cc1cc(C)nc(N2CCN(c3nnnn3-c3ccccc3)CC2)n1	6.2	0.6	44.9	85.3*	-18.5	0.1
Cc1ccc2nc(SC(C)C(=O)NCc3ccc4c(c3)OCO4)[nH]c2c1 (stereo not drawn)	0.1	/	/	/	-15.2	/
Cc1ccccc1Nc1nc(N)nc(COC(=O)C(NC(=O)c2ccco2)C(C)C)n1 (stereo not drawn)	-4.3	0.7	30.9	58.9*	-8.7	0.4
SMILES	CD11b adhes enh	CYP2C19 act	CYP2C19 inh	CYP2C9 inh	Mac1 fbg inh	CYP2C9 activ
CCN(C(=O)c1cc2cccc(OC)c2oc1=O)c1ccccc1	-5.0	0.6	40.0	-19.7	1.1	1.2
CC(C)CC(NC(=O)C1CCCCC1)C(=O)N1CCN(c2ccccn2)CC1 (stereo not drawn)	3.4	0.9	8.3	10.4	-2.1	0.9
CCOC(=O)c1c(N)sn(-c2ccccc2C)c1=S	-5.3	0.7	28.4	61.5*	1.6	0.4
CO/C([O-])=N/c1c[n+](-c2ccc(Cl)cc2)no1	-1.6	0.8	17.5	9.5	-5.5	0.9
CCn1c(-c2cc(Cl)ccc2OC)n[nH]c1=S	-1.3	0.7	28.5	3.7	15.8	1
CCN(CC)S(=O)(=O)c1cccc2cc(C(=O)O)c(O)cc12	-0.3	1	4.0	71.1*	1.3	0.3
Cc1ccccc1NC(=S)NC(NC(=O)C(C)(C)C)C(Cl)(Cl)Cl (stereo not drawn)	-7.3	0.8	22.8	97.3*	9.5	0
O=C(CCCCCNS(=O)(=O)c1ccc(Br)cc1)NCCN1CCOCC1	-0.6	1.1	-10.8	2.0	-22.2	1
O=C1CC(c2ccccc2)n2nc(NC(=O)C3CCCO3)nc2N1 (stereo not drawn)	-0.9	0.1	91.0*	79.2*	-27.7	0.2
CCCCc1nc2sc3c(c2c(=O)[nH]1)CCC3	-5.0	0.8	16.7	3.7	2.2	1
COCCNC(=O)c1cc2cc(Br)cc(OC)c2oc1=O	-2.0	1.1	-11.3	-8.8	17.4	1.1
CC(OC(=O)c1ccc(NS(=O)(=O)c2cccs2)cc1)C(=O)N(C)C1CCCCC1 (stereo not drawn)	-0.1	/	/	/	-13.3	/
CC1=C(C(N)=O)C(c2ccco2)C(C(N)=O)=C(C)N1	-4.1	0.9	6.1	1.1	-5.9	1
O=C(Nc1ccc2c(c1)OCO2)C1CCCN1C(=O)OCc1ccccc1 (stereo not drawn)	-2.9	0	99.1*	80.9*	-7.6	0.2
O=C(COc1ccc(S(=O)(=O)NC2CCCCC2)cc1Cl)NCc1ccc2c(c1)OCO2	4.5	0.1	94.0*	98.5*	15.0	0
C=CCn1c(C)cc(C(=O)CSc2ccc(NC(C)=O)cc2)c1C	-1.3	0.1	90.7*	-2.6	-5.7	1
CN(C)c1ccc(C(c2nnnn2C(C)(C)C)N2CCc3ccccc3C2)cc1 (stereo not drawn)	3.5	0.4	58.4*	13.4	29.8	0.9
Cc1cccc(OCC(=O)Nc2nc3ccc([N+](=O)[O-])cc3s2)c1	-7.6	0.3	69.8*	91.0*	92.6	0.1
CCC1Sc2ccccc2N(CC(=O)NCc2ccc3c(c2)OCO3)C1=O (stereo not drawn)	1.4	0.3	71.8*	40.1	-3.3	0.6
Cc1ccc(S(=O)(=O)N2c3ccccc3-c3c(ssc3=S)C2(C)C)cc1	-1.0	/	/	/	-17.5	/
CSCCC(C(=O)O)N1C(=O)c2ccc(C(=O)O)cc2C1=O (stereo not drawn)	-0.8	0.1	87.1*	-6.2	9.8	1.1
